Among all 4,400 compounds or so, about 390 (8.9%) showed an effect of 50% or more. The sample as a whole holds a higher share of strong results than the screen did.
Tested on: Trypanosoma brucei
Assay: DNDI: Inhibition of Human African Trypanosomiasis, SBRI 427, in vitro at 2 ug.mL-1
Type: functional

Row | Compound | % inhibition [%]
1 | Cc1ccc(/C(=N/O)N2CCC3CCCCC3C2)c(Oc2cccc(F)c2)n1 (stereo unspecified) | 16
2 | Cc1ccc(/C(N)=N/O)c(Oc2c(F)c(F)cc(F)c2F)n1 | 4
3 | Cc1ccc(/C(=N/O)NCCC2CCCN2C)c(Oc2ccc3oc4ccccc4c3c2)n1 (stereo unspecified) | 13
4 | O/N=C(\NC1CCc2ccccc21)c1ccnc(Oc2cccc3cnccc23)c1 (stereo unspecified) | 18
5 | O/N=C(\NC1CCC1)c1cccnc1OCC1CCCCC1 | 99
6 | O/N=C(/c1ccc(Oc2cccc3c2CCCC3)nc1)N1CCN(c2ccccc2)CC1 | 9
7 | CCC(CC)N/C(=N\O)c1ccc(Oc2ccc(C)cc2C)nc1 | 26
8 | O/N=C(\NCc1cccnc1)c1cccnc1OCC1CCCCC1 | 6
9 | Cc1ccc(Oc2nc(C)ccc2/C(=N/O)N2CCSC2)c(C)c1 | 26
10 | CCCN/C(=N\O)c1ccc(C)nc1OCc1cccc(F)c1 | 0
11 | Cc1cccc(Oc2ccc(/C(=N/O)NC(C)C)cn2)c1 | 8
12 | CCCCN(CCC#N)Cc1coc(-c2ccc(C(C)(C)C)cc2)n1 | 3
13 | CSc1ccccc1Oc1ncccc1/C(=N/O)N1CCOCC1 | 8
14 | CCC(CC)CNCc1coc(-c2cccc(F)c2)n1 | 18
15 | COc1ccc(-c2nc(CN(Cc3ccccn3)Cc3ccccn3)co2)cc1 | 46
16 | CCOc1cccc(-c2nc(Cn3ccnc3CC)co2)c1 | -10
17 | CN(/C(=N\O)c1ccc(Oc2c(F)c(F)cc(F)c2F)nc1)C1CCCCC1 | 21
18 | Cc1cc(Oc2ccc(/C(=N/O)NCc3ccncc3)cn2)cc(C(C)C)c1 | 3
19 | CCCC(CCC)NCc1coc(-c2ccc(O)cc2)n1 | 14
20 | O/N=C(\NCc1cccs1)c1cccnc1Oc1c(F)cccc1F | 73
21 | COc1ccc(Oc2cc(/C(=N/O)NCc3cc(F)cc(F)c3)ccn2)cc1 | 5
22 | COc1ccc(-c2nc(CNCCCn3ccnc3)co2)cc1 | 6

Row | Compound | % inhibition [%]
23 | CCOc1cccc(-c2nc(CNCCN3CCOCC3)co2)c1 | -2
24 | Oc1ccc(-c2nc(CN(Cc3ccccc3)c3ccccc3)co2)cc1 | 11
25 | COCC(C)N/C(=N\O)c1cccnc1Oc1cccc(C(F)(F)F)c1 (stereo unspecified) | 1
26 | Cc1cccc(Oc2ncccc2/C(=N/O)NCc2ccncc2)c1C | 5
27 | COC(=O)C1CCN(/C(=N\O)c2ccc(C)nc2Oc2cccc3cnccc23)CC1 | 21
28 | CCOc1ccccc1-c1nc(CNCc2ccc(C)o2)co1 | 18
29 | O/N=C(\NCc1ccccc1)c1ccnc(Oc2ccc(F)c(Cl)c2)c1 | 24
30 | CC1(C)[C@H]2CC[C@@H](CNCc3coc(-c4cccc(F)c4)n3)[C@@H]1C2 | 42
31 | CSCCN/C(=N\O)c1cccnc1OCC(C)C | -5
32 | C=CCc1ccc(Oc2nc(C)ccc2/C(=N/O)N2CCC(C(=O)OC)CC2)c(OC)c1 | 27
33 | COc1ccc(Oc2cc(/C(N)=N/O)ccn2)cc1 | 19
34 | CCC(CC)N/C(=N\O)c1ccc(C)nc1Oc1ccc(SC)cc1 | 99
35 | CCC(CC)N/C(=N\O)c1ccc(C)nc1Oc1ccc(C)cc1 | 70
36 | COCC(C)N/C(=N\O)c1ccc(C)nc1Oc1ccc(SC)c(C)c1 (stereo unspecified) | -10
37 | O/N=C(/c1cccnc1Oc1cccc(C(F)(F)F)c1)N1CCN(C2CCCC2)CC1 | 85
38 | CCOc1ccccc1-c1nc(CN(CC)Cc2ccncc2)co1 | 12
39 | Cc1ccccc1CN/C(=N\O)c1cccnc1OCC(C)C | 11
40 | CC(C)(C)CN/C(=N\O)c1cccnc1Oc1ccc(Cl)cc1 | 99
41 | CCOc1ccccc1-c1nc(CN(C)C2CCN(C)CC2)co1 | -1
42 | CC(NCc1coc(-c2cccs2)n1)C1CCCCC1 (stereo unspecified) | -3
43 | O/N=C(\NCC1CCCO1)c1cccnc1OCC1CCCCC1 (stereo unspecified) | 5
44 | COCCN/C(=N\O)c1cccnc1Oc1ccc(OC)cc1 | 8

Row | Compound | % inhibition [%]
45 | Clc1ccc(-c2nc(CNC3CCN(Cc4ccccc4)CC3)co2)c(Cl)c1 | 74
46 | CC(C)CN/C(=N\O)c1cccnc1Oc1ccccc1 | 17
47 | CN(Cc1ccco1)/C(=N\O)c1cccnc1Oc1ccc(Cl)cc1 | 4
48 | Cc1cc(Oc2nc(C)ccc2/C(=N/O)N2CCN(c3ccccc3)CC2)cc(C(C)C)c1 | 5
49 | Cc1nccn1/C(=N\O)c1ccnc(Oc2cccc3cnccc23)c1 | 14
50 | Cc1cccc(Oc2nc(C)ccc2/C(=N/O)NC2CCCC2)c1 | 11
51 | CC(C)COc1ncccc1/C(=N/O)N1CCN(c2ccc(F)cc2)CC1 | 0
52 | Cc1cc(C)cc(CN/C(=N\O)c2ccc(C)nc2Oc2cc(Cl)ccc2Cl)c1 | 64
53 | Cc1cc(C)cc(Oc2ccc(/C(=N/O)N3CCN(c4ccccc4)CC3)cn2)c1 | 9
54 | Cc1ccc2cccc(Oc3cc(/C(=N/O)NC4CC(C)CC(C)(C)C4)ccn3)c2n1 (stereo unspecified) | 10
55 | Cc1ccc(N2CCN(Cc3coc(-c4ccccc4F)n3)CC2)c(C)c1 | -17
56 | COc1ccc(Oc2nc(C)ccc2/C(=N/O)NC2CCCC2)cc1 | 101
57 | N/C(=N/O)c1cccnc1Oc1ccc2ccccc2c1 | -3
58 | COc1ccc(Oc2cc(/C(=N/O)NCc3ccncc3)ccn2)cc1 | 9
59 | COc1ccc(-c2nc(CN3CCN(c4cccc(C(F)(F)F)c4)CC3)co2)cc1 | -13
60 | CSc1ccc(Oc2cc(/C(=N/O)NCc3ccncc3)ccn2)cc1 | 9
61 | Brc1ccc(-c2nc(CNCc3cccnc3)co2)cc1 | -36
62 | COc1cc(-c2nc(CNC3CCc4ccccc43)co2)cc(OC)c1OC (stereo unspecified) | 28
63 | O/N=C(\NC1CCCC1)c1cccnc1Oc1c(F)cccc1F | 100
64 | Cc1ccccc1-c1nc(CNCCC2=CCCCC2)co1 | 10
65 | CSc1ccc(Oc2cc(/C(N)=N/O)ccn2)cc1 | 21
66 | O/N=C(/c1ccc(Oc2cc(Cl)ccc2Cl)nc1)N1CCC2CCCCC2C1 (stereo unspecified) | -2

Row | Compound | % inhibition [%]
67 | CC(C)(C)CN/C(=N\O)c1cccnc1Oc1c(F)cccc1F | 100
68 | CCOc1ccccc1Oc1ncccc1/C(=N/O)NCCOC | 13
69 | CN(Cc1coc(-c2ccc(Cl)cc2Cl)n1)CC1OCCO1 | 30
70 | COc1cc(CNCc2coc(-c3ccccc3Br)n2)cc(OC)c1OC | -33
71 | Cc1cccc(Oc2nc(C)ccc2/C(=N/O)NCc2ccccc2)c1 | 6
72 | CCCC1=NCCN1Cc1coc(-c2cccc(OCC)c2)n1 | 2
73 | COc1cccc(-c2nc(CNCc3ccccc3C(F)(F)F)co2)c1 | 20
74 | CCOc1ccccc1CN/C(=N\O)c1cccnc1OCc1cccc(F)c1 | 72
75 | C[C@H]1C(NCc2coc(-c3ccc(O)cc3)n2)C[C@@H]2C[C@H]1C2(C)C (stereo partly specified) | 101
76 | Cc1ccc(/C(=N/O)NC2CC(C)CC(C)(C)C2)c(OCc2ccccn2)n1 (stereo unspecified) | 56
77 | Cc1ccc(/C(=N/O)NCc2ccncc2)c(Oc2cc(Cl)ccc2Cl)n1 | -10
78 | CCN(Cc1ccccc1)Cc1coc(-c2ccccc2)n1 | 9
79 | O/N=C(\NCC1CCCCC1)c1ccc(Oc2cccc3ccccc23)nc1 | 24
80 | Cn1nc(C(C)(C)C)cc1NCc1coc(-c2ccc(C(F)(F)F)cc2)n1 | -8
81 | O=c1c(Cl)cn(Cc2coc(-c3ccc(C(F)(F)F)cc3)n2)cc1Cl | -5
82 | CC(C)c1ccc(N/C(=N\O)c2cccnc2OCc2ccccc2F)cc1 | -12
83 | Cc1cc(C)cc(Oc2ccc(/C(=N/O)NC3CCc4ccccc43)cn2)c1 (stereo unspecified) | 12
84 | COc1ccc(-c2nc(CN3CCCCCC3)co2)cc1 | 18
85 | Cc1ccccc1-c1nc(CNCCN2CCOCC2)co1 | 6
86 | Clc1ccccc1-c1nc(CNC(Cc2ccccc2)c2ccccc2)co1 (stereo unspecified) | -20
87 | COC[C@H]1CCCN1Cc1coc(-c2ccc(O)cc2)n1 | 16
88 | CC1CCCCN1CCCNCc1coc(-c2ccc(F)cc2)n1 (stereo unspecified) | 72

Row | Compound | % inhibition [%]
89 | Cc1cc(C)cc(Oc2ccc(/C(=N/O)NC3CC(C)CC(C)(C)C3)cn2)c1 (stereo unspecified) | 14
90 | Cc1ccc(Oc2ncccc2/C(=N/O)NCc2c(F)cccc2F)cc1 | 98
91 | COCCN/C(=N\O)c1ccnc(Oc2ccc(OC)cc2)c1 | 41
92 | Cc1ccc(Oc2ncccc2/C(=N/O)NC(C)C)c2c1CCC2 | 8
93 | COCC(C)N/C(=N\O)c1cccnc1OCC(C)C (stereo unspecified) | 5
94 | COc1ccc(-c2nc(Cn3nc(C)cc3C)co2)cc1 | -6
95 | O/N=C(\NCCN1CCOCC1)c1ccc(Oc2cc(Cl)ccc2Cl)nc1 | 34
96 | Cc1cc(Oc2nc(C)ccc2/C(N)=N/O)cc(C(C)C)c1 | 55
97 | CCCCN(C)Cc1coc(-c2cccc3ccccc23)n1 | 16
98 | CN(Cc1coc(-c2ccc(C(F)(F)F)cc2)n1)C1CCN(Cc2ccccc2)C1 (stereo unspecified) | 0
99 | Cc1ccc(Oc2ncccc2/C(=N/O)NCc2ccco2)c2c1CCC2 | -6
100 | O/N=C(\NC1CCC1)c1ccc(Oc2ccc3oc4ccccc4c3c2)nc1 | 94
101 | CCCC(C)NCc1coc(-c2ccccc2Br)n1 (stereo unspecified) | -7
102 | Cc1ccc(/C(=N/O)NCc2cccs2)c(Oc2cc(Cl)ccc2Cl)n1 | 16
103 | CCOc1ccc(-c2nc(CNC3CCCCCC3)co2)cc1 | 20
104 | N/C(=N\O)c1cccnc1Oc1ccc(F)c(Cl)c1 | 10
105 | COCC(C)N/C(=N\O)c1ccc(Oc2cc(Cl)ccc2Cl)nc1 (stereo unspecified) | 23
106 | N#CCCN(Cc1coc(-c2ccc(Cl)cc2Cl)n1)CC1CCCO1 (stereo unspecified) | 9
